Source: PubChem BioAssay (NCI)
This is part of a sample that, as a whole, favours compounds with a hit. Of some 83,000 tested, about 20% had one in any assay.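 48-hour exposure, single concentration, 96-well plates; percent growth endpoint where 0 means no net growth. Active: below 10.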 The source made the active and inactive calls.

system: UACC-62 melanoma; test: NCI-60 one-dose screen, 48 h (100 = growth as untreated, 0 = no growth, -100 = all killed); conditions: 10 µM unless noted

Row | SMILES | growth
1 | C=C1C(=O)O[C@H]2[C@H]1CC/C(COC(=O)c1cn(C)c3ccccc13)=C\CC[C@@]1(C)O[C@@H]21 | -51.1% (active)
2 | CCOCCc1c(O)nc(SC)[nH]c1=O | 98.1% (inactive)
3 | COc1ccccc1N1CCN(CCCOc2ccc(C(=O)/C=C3/C(=O)Nc4ccccc43)cc2)CC1 | 56.1% (inactive)
4 | O=C(CCl)N1CCCc2ccccc21 | 94.3% (inactive)
5 | C#C[C@@]1(O)[C@@H](CO)O[C@@H](n2cc(Br)c3c(N)ncnc32)[C@@H]1O | 15.1% (inactive)
6 | COc1ccc(C(=O)c2cc(F)c(F)c(OC)c2F)cc1OC(=O)CCl | 31.7% (inactive)
7 | Cc1ccccc1NC(=O)c1sc2nc(C)c(C(C)O)cc2c1N (stereo not given) | 25.5% (inactive)
8 | OCCNc1nc(NCCO)nc(Nc2ccc(C3=NN(c4cc(Cl)cc(Cl)c4)C(c4ccc(Cl)cc4)C3)cc2)n1 (stereo not given) | 13.1% (inactive)
9 | COc1ccc(NC(=O)c2sc3nc(C)c(C(C)=O)cc3c2N)cc1 | 92.9% (inactive)
10 | Cc1ccc(-c2nc(C#N)c(S(=O)(=O)N(C)CCO)o2)cc1 | 62.4% (inactive)
11 | O=C(CSC(=S)N1CCCCC1)Nc1ccccc1 | 91.6% (inactive)
12 | COc1cc2c(cc1OC)C(Sc1ccc(Cl)cc1)c1c(nc(N)c(C#N)c1N)O2 (stereo not given) | -23.8% (active)
13 | COC(=O)c1cncc(C(=O)Nc2ccc(-n3cnc4ccccc43)cc2)c1 | 93.4% (inactive)
14 | O=C(/C(=C/c1ccc([N+](=O)[O-])cc1)SCc1ccc(Cl)cc1)c1ccc(F)cc1 | 33.8% (inactive)
15 | CCOC(=O)c1c(-c2ccc(O)cc2)c(C#N)c2c(C#N)c(N)nn2c1N | 36.9% (inactive)
